The source of these data is the supplement of paper PMC3334620.

Whole data set: some 33,000 sequences, median “E-score (-0.5 to 0.5)” near -0.015, cut for the highest 2% near 0.3. This is one part of a sample in which the highest values are shown more often than they occur.

The target in the experiment is T1, Abf1 (UniProt P14164).
T1 sequence: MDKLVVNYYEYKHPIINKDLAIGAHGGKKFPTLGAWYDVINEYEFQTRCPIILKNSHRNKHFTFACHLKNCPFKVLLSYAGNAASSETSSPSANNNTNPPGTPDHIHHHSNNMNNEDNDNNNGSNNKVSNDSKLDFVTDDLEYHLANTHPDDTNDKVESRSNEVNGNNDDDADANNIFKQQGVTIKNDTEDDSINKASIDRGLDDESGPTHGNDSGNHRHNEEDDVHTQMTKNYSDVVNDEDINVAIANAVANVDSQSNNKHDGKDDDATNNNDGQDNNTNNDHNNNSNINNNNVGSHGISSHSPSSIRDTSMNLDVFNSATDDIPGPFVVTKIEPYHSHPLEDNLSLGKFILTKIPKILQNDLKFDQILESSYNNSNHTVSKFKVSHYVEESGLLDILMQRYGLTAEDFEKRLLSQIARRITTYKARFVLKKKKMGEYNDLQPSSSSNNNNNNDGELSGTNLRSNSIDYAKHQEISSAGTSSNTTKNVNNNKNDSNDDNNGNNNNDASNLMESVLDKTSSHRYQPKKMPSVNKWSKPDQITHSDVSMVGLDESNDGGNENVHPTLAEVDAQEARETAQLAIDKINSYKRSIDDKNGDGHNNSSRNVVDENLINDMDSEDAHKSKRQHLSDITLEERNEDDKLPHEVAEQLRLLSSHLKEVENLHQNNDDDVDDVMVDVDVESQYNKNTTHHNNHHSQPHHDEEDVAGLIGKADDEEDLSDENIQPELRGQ
The experiment in a line: PBM E-score (8-mer binding enrichment) (E-score (-0.5 to 0.5)); higher = stronger / more preferred TF binding. The following applies: protein concentration: 200 nM; construct: GST-full length. On the procedure:
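Universal 'all 10-mer' protein binding microarrays (Agilent AMADID 015681) probed with GST-tagged S. cerevisiae TFs (full-length or DBD) made by in vitro transcription/translation (PURExpress), about 100-200 nM. Bound TF was detected with fluorescent anti-GST. Each ungapped 8-mer (which stands for itself and its reverse complement) is scored by the PBM enrichment score (E-score), a modified Wilcoxon-Mann-Whitney statistic from -0.5 to +0.5, computed with the Universal PBM Analysis Suite. Scale: above 0.35 generally sequence-specific binding.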
Take AGGCACGG: the “PBM E-score” value is 0.062.
The result for CTGTACGC reads -0.106.
The result for AGCATCAT reads 0.0136.
As to ACGACCAA, the “PBM E-score” value is 0.182.
Then AACGTACG, with 0.222; and CATGTACA, with -0.0299; and GGTTTTCA, with 0.167.
Then AAATATTA, with 0.217.
The result for AACGTACA reads 0.0978; that for CCAGGGGC, -0.331; that for CACGGCAA, 0.219.
For the sequence GACGACAA, the “PBM E-score” value was 0.347.
Then ATGATGCC, with 0.0807; and ATATATCC, with 0.171.
The result for CGAGTTAG reads 0.148.
Regarding CACGTGCA, the “PBM E-score” value turned out to be 0.139.
Then AAAGTGAG, with 0.2; and ACGAACGT, with 0.289.
For ACGTATCA, the “PBM E-score” value came to 0.33.
The result for CTGGTAAA reads -0.16; that for CCGAACTA, -0.143.
For the sequence AACCCTAA, the “PBM E-score” value is 0.00952.
CGTATTGA: the “PBM E-score” value is 0.307.
The result for AATTATCA reads 0.34.
On to GTAGATCA, for which the “PBM E-score” value is 0.319.
For CATACGAC, the “PBM E-score” value amounted to 0.333.
Then ATCAGGGC, with -0.198; and AACGGCGA, with 0.327; and ATGGCTAA, with -0.0715.
Then AAGGGATA, with 0.0355; and CAGCGGAC, with -0.105; and TACGAAGA, with 0.334.
Then GTCGTCAA, with 0.222; and GATGGGCC, with -0.28.
With CTACCTTC, the “PBM E-score” value was 0.0107.
Then ACTACGAA, with 0.205; and TGGTATAA, with 0.0711.
The result for GCATACGC reads -0.149; that for ATCGTACC, 0.0609; that for AAACGATA, 0.376.
On to GAGTGAAC, for which the “PBM E-score” value came to -0.115.
Take CCTCCCAG: the “PBM E-score” value turned out to be -0.196.
Then CTGGTTGC, with -0.0319; and CGGCATAG, with 0.0597; and CAGTGATG, with 0.255.
On to GCCGAAAC, for which the “PBM E-score” value worked out at -0.0478.
As to CAAATCAC, the “PBM E-score” value was determined as 0.19.
Then CCGATACC, with -0.101; and CGATTGGA, with -0.00974.
Then ATACACGA, with 0.179; and AGTGATCC, with 0.189; and CTCACTCA, with 0.0709.
Turning to CCCTCGTA, the “PBM E-score” value was 0.126.
Then CATGACAA, with 0.238.
Then GGAGCCTA, with -0.064; and GCCGTTCA, with 0.156.
The result for CGATATTC reads 0.225.
On to GACGGCGA, for which the “PBM E-score” value came to 0.0475.
ACGTAGAA: the “PBM E-score” value stood at 0.108.
For CGTGCAAG, the “PBM E-score” value amounted to 0.169.
Then AACTCCTG, with -0.177.
For AGTTCGTA, the “PBM E-score” value was 0.264.
On to ACGAAAAC, for which the “PBM E-score” value amounted to 0.316.
Consider TAACGACA, for which the “PBM E-score” value was 0.31.
AACAGAGC: the “PBM E-score” value was -0.0439.
Take GAACGATC: the “PBM E-score” value amounted to 0.298.
Then AATCATCG, with 0.179.
In the case of ATACAAAA, the “PBM E-score” value was 0.0848.
With TGGGGCAA, the “PBM E-score” value was determined as -0.281.
Then CCACCGTA, with 0.341; and AAGATCCT, with 0.0788.
Then AGACAGTG, with -0.0919; and GCGATATA, with 0.368.
With ATCACGAA, the “PBM E-score” value stood at 0.256.
Then AGAGAAGA, with 0.0299.
Take AAGATCAC: the “PBM E-score” value came out at 0.325.
As to CATGACGG, the “PBM E-score” value came out at 0.0231.
The result for GACACGGA reads 0.167; that for ATGATATA, 0.403; that for AATTTCGT, 0.36.
The result for CCGACGAA reads 0.205.
In the case of CGTACCGA, the “PBM E-score” value came to 0.232.
In the case of TACCAGTA, the “PBM E-score” value is 0.0685.
Take AAAGGATT: the “PBM E-score” value stood at -0.105.
With CGCATCAC, the “PBM E-score” value was 0.263.
Then GTAGTCAA, with 0.106.
